# TDP1 cell CPT = DT40-hTDP1 cell growth loss with CPT; AID 686979; Potency, µM (doses to about 46.2 µM), inactives show at the highest dose activity change, negative = growth inhibition, most hits filed as inhibitors; actives 12% (n = 420,000); chicken DT40 Tdp1-/-;hTDP1 cells + 20 nM CPT, ATP luminescence, 48 h; note: potency is the fitted concentration of half-maximal effect; nearly all actives have a fitted effect of over 55% in size
#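 Cell growth measured by CellTiter-Glo luminescence after a minimum 48 h, 37 C compound exposure with 20 nM CPT in Tdp1-knockout DT40 cells stably expressing hTDP1, seeded 400/well; qHTS titration format.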
# Gal4-VP16 FLuc = inhibits Gal4-VP16 luciferase reporter, ROR gamma counter-screen; Drosophila S2 Gal4-VP16 UAS-luciferase, luminescence, 20 h; actives 3.5% (n = 310,000); AID 2546; Potency, µM (highest dose often 53.6 µM), without a hit: at the top dose activity, negative = inhibition, actives largely listed as inhibitors;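 note: Gal4-VP16 expression switched on by copper sulfate through the metallothionein promoter; potency is the fitted concentration of half-maximal effect; nearly all actives have a fitted effect of over 50% in size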
# RORg inh = inhibitors of mouse ROR gamma transcriptional activity | AID 2551 | Drosophila S2 Gal4-RORgamma UAS-luciferase reporter, 20 h | P51450 | actives 5.4% (n = 310,000) | Potency, µM (doses to about 53.6 µM), for inactives: at the highest dose activity change, negative = inhibition, hits mostly inhibitors; note: potency is the fitted concentration of half-maximal effect; nearly all actives have a fitted effect of over 60% in size
# Target sequence (P51450 whole entry, looked up, the tested form may be a part): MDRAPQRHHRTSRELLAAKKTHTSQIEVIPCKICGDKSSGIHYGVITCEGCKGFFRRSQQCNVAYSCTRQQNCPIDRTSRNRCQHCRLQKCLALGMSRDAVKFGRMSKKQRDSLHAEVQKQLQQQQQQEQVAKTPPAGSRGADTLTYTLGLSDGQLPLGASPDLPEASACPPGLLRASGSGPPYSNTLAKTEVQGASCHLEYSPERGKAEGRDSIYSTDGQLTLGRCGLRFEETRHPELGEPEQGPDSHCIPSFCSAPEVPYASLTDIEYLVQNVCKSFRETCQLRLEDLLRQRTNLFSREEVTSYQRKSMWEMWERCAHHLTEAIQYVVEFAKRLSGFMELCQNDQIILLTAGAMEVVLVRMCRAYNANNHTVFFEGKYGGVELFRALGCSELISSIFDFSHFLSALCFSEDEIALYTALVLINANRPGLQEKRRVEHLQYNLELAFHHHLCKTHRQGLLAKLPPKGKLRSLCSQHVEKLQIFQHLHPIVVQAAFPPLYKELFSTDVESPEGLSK
#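 A Gal4/UAS one-hybrid system in insect cells: metallothionein-promoter Gal4–ROR gamma fusion plus Photinus luciferase reporter. Copper sulfate 700 uM final, 20 hr ambient incubation, luminescent detection after 10 min with reagent.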
# TDP1 cell noCPT = qHTS for Inhibitors of human tyrosyl-DNA phosphodiesterase 1 (TDP1): qHTS in cells in absence of CPT | DT40 Tdp1-/- hTDP1 cells, no CPT, ATP luminescence, 48 h | Potency, µM (highest dose often 46.2 µM), for inactives: at the highest dose activity change, negative = growth inhibition, actives largely listed as inhibitors | actives 15% (n = 420,000); note: potency is the fitted concentration of half-maximal effect; nearly all actives have a fitted effect of over 55% in size
#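 Compound effects on proliferation are scored in DT40 Tdp1-/-;hTDP1 cells in the absence of CPT. ATP levels (CellTiter-Glo luminescence) are recorded after a ≥48 hr, 37 °C incubation.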
# ELG1 repair inh = ELG1-dependent DNA repair inhibition. AID 504467. HEK293T ELG1-luciferase reporter, luminescence, 16 h; DNA damage induced by 5-fluorouridine. Potency, µM (series often up to 46.1 µM), for inactives: top-dose activity change, negative = inhibition, hits mostly inhibitors. actives 2.3% (n = 330,000); note: potency is the fitted concentration of half-maximal effect; nearly all actives have a fitted effect of over 55% in size
#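 Overnight (16 hr) co-exposure of 2,000 cells/well to 5-fluorouridine and compound at 37 °C preceded detection. Luciferase was quantified via ONE-Glo luminescence; loss of signal denotes inhibition.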
# IL1B secr inh = blocks inflammasome-driven IL-1 beta release. THP-1 LPS/ATP IL-1B secretion, AlphaLISA, 16 h; stronger effect = lower value. activity change, % at 57.5 µM. AID 743279. actives 4.7% (n = 360,000); in the data active = activity change below about -50%; inconclusive = mostly about -30% to -49%
#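 Secreted IL-1B measured by AlphaLISA bead assay after 16 h compound exposure of THP-1 cells; compounds (final up to 57.5 uM) added 1 h before LPS (250 ng/mL) and ATP (1.25 mM) stimulation; lower signal means less secretion.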
# Active calls of the source: *; ? = inconclusive; . = no result given; ! = not active in a repeat; [ ] = dose if it differs, or a comment. Only some compounds are listed: those with a hit (about 21% of all), similar ones and a draw of the others. Unless noted, calls come from the whole dose curve; as a rule, active = well fitted curve in the direction sought with a large enough effect; inconclusive = small, poorly fitted or top-dose-only effect, or another doubt; inactive = no such curve, though single readings can be large; an effect the other way counts as inactive or inconclusive. % is set by controls: 0 for no effect and ±100 for the full control effect.
SMILES,TDP1 cell CPT,Gal4-VP16 FLuc,RORg inh,TDP1 cell noCPT,ELG1 repair inh,IL1B secr inh
Cc1ccc(S(=O)(=O)C[C@@H]2OC[C@H](Cc3ccccc3)N2S(=O)(=O)c2ccc(C)cc2)cc1,?,.,.,?,.,22
O=C1CC(c2cc(F)ccc2F)c2cc3c(cc2N1)CCC3 (stereo not given),2.6µM*,-12%,14%,3.7µM*,9%,57
O=C(CNC1CCCCCC1)Nc1ccccc1N1CCCCC1,?,0%,-32%,21µM*,-13%,-21
CCOC(=O)Cc1c(C)nc2c(-c3cccc(Br)c3)c[nH]n2c1=O,9.2µM*,14µM*,4.5µM*,4.1µM*,16µM*,36
CCN(CC)C(=O)C1=C(C)N(CCCOC)C(=O)C(CC(=O)NC(c2ccccc2)c2ccccc2)C1 (stereo not given),5.8µM*,.,.,7.3µM*,.,4
CC12CCC(=O)N1C(C(=O)N1CCN(c3ccc([N+](=O)[O-])cc3)CC1)CS2 (stereo not given),?,.,.,21µM*,?,2
CC1(C)Cc2c(sc3nc(-c4cc5ccccc5o4)n(N)c(=O)c23)CO1,?,25%,-11%,21µM*,?,-4
Cc1ccc2c(c1)c1c(c(=O)n(Cc3ccccc3)c(=O)n1Cc1ccccc1F)n2C,1%,.,.,-1%,.,.
CSc1nnc(NC(=O)C23CC4CC(CC(C4)C2)C3)s1,4%,?,18µM*,16%,?,15
CCOC(=O)C1CCN(c2c(NCCN3CCN(c4ccccc4)CC3)c(=O)c2=O)CC1,-13%,-10%,-27%,-13%,-1%,1
OCCC1CN(CC(c2ccccc2)c2ccccc2)CCN1C1CCCC1 (stereo not given),?,-6%,-29%,18µM*,12%,-14
COc1ccc(OC)c(C(=O)c2ccccc2)c1,-12%,3%,?,-13%,-1%,0
CC(=O)Nc1ccc(NC(=O)CSc2ncc(C(=O)Nc3ccc(F)cc3)c(=O)n2C)cc1,18µM*,.,.,21µM*,?,-59*
O=C(CN1CCOCC1)Nc1ccc([N+](=O)[O-])cc1Br,?,19%,18%,?,?,1
NNc1nc2c(F)cccc2s1,?,?,16µM*,15µM*,?,5
COc1ccc(/C=C(\NC(=O)c2ccccc2)C(=O)N/N=C/c2sccc2C)cc1,2%,22µM*,11µM*,-18%,-13%,-7
COc1ccc(/C=C(/NC(=O)c2ccccc2)C(=O)N/N=C/c2sccc2C)cc1,-3%,?,13µM*,-26%,-29%,0
COCCNc1ncncc1-c1c(C)noc1C,-10%,-5%,7%,-4%,.,.
Cc1ccc(C23CC4CC(CC(C(=O)N5CCN(C)CC5)(C4)C2)C3)cc1,?,0%,-2%,?,9%,-26
COc1cc(CNc2ccc3[nH]c(=O)[nH]c3c2)ccc1OCc1ccc(F)cc1,?,3%,?,-23%,?,-7
CCOC(=O)c1ccc(Cl)c(NC(=O)c2cccnc2)c1,.,-9%,14%,.,6%,.
CCOc1c(OC(C)=O)ccc(/C=C/c2ccc3cccc(OC)c3n2)c1[N+](=O)[O-],?,-5%,?,16µM*,-14%,5
CCOC(=O)CCCn1ccc2cc(S(=O)(=O)N3CCCC3)ccc21,-11%,10%,7%,22%,-5%,12
CCCSc1nnc2[nH]c(=O)cc(C)n12,6%,.,.,-2%,.,.
Cc1ccc(-n2ncc3c(NCCCN4CCOCC4)ncnc32)cc1C,?,.,.,23µM*,.,.
SMILES,TDP1 cell CPT,Gal4-VP16 FLuc,RORg inh,TDP1 cell noCPT,ELG1 repair inh,IL1B secr inh
Nc1nc(N)c2cc(Sc3cccc(C(F)(F)F)c3)ccc2n1,9.2µM*,.,.,1.3µM*,.,?
O=C(c1cc2ccccc2oc1=O)N(c1ccccc1)C1C=CS(=O)(=O)C1 (stereo not given),-4%,-1%,?,-19%,?,-54*
O=C(O)CSc1cccc[n+]1[O-],-4%,10%,-14%,?,.,-14
C=CCN1C=CC(=O)[C@@H](OC(=O)Nc2ccc(Br)cc2)[C@H]1c1ccccc1Br,23µM*,.,.,?,.,-20
CC(C)(C(=O)N1CCC1(C)C(=O)NS(=O)(=O)c1ccccc1Cl)c1ccccc1 (stereo not given),-19%,.,.,7%,.,24
Cc1ccc(OCCOc2ccc(Br)cc2)c([N+](=O)[O-])n1,-15%,-13%,10%,-14%,?,-58*
Cc1ccc(S(=O)(=O)NCCC(=O)NCc2ccc3c(c2)OCO3)cc1C,-11%,0%,0%,-2%,-10%,-9
COc1cc(C2C(C#N)=C(N)N(N(C)C)C3=C2C(=O)CC(C)(C)C3)cc(OC)c1OC (stereo not given),18%,-1%,15%,-1%,-2%,24
Cc1ccn2c(Nc3ccc4c(c3)OCO4)c(-c3ccc(N(C)C)cc3)nc2c1,13µM*,.,.,?,.,.
COc1ccc(C2/C=C\CN(C(=O)Nc3ccccc3-c3ccccc3)CC(=O)N2Cc2ccc(F)cc2)cc1 (stereo not given),23µM*,6%,3%,?,?,-22
O=C(CN1C(=O)CCn2nc(-c3ccccc3)cc21)NCc1ccc(F)cc1,10%,.,.,-5%,.,.
CC1=C(C(=O)Nc2ccccn2)C(c2cn(C)nc2C)C2=C(CCCC2=O)N1 (stereo not given),0%,3%,12%,27%,9%,0
COc1ccc(-c2ccc3c(c2)S(=O)(=O)c2cccc(C(=O)N4CCN(C5CCCCC5)CC4)c2C3=O)cc1OC,18µM*,.,.,?,?,-18
COCCNC(=O)C1CCCN(C(=O)c2ccc(OC)c(F)c2)CC1 (stereo not given),0%,.,.,6%,.,4
CC1(C(=O)NCc2ccccc2)CSCC(=O)N1Cc1cccs1 (stereo not given),?,.,.,?,.,19

# Assay outcomes from PubChem BioAssay.
